Compounds with a hit are over-represented: about 3.1% of the library has one in this group of screens.
LGR2 inh: Drosophila LGR2 receptor signaling inhibition; inhibition, % at 9.99 µM; AID 720647; 0.35% of 380,000 active; HEK293 LGR2, CRE-luciferase, bursicon-stimulated, 4 h;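 active means drop in luminescence signal, shown as inhibition above about 50% in the replicate tests, limit read from the data, passing the limit was not always enough; inconclusive means probably only some replicates passing the limit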;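 further: agonist challenge used bursicon conditioned medium at about half maximal strength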
PAX8 inh HTS: lowers PAX8-driven luciferase in RMG-I cells. RMG-I TPO-luciferase reporter, SteadyGlo, 24 h. 1.2% of 360,000 active. inhibition, % at 12.6 µM;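 active means mean replicate inhibition at least 60% with every replicate also reaching 60%; inconclusive means only one of the two criteria is met; inactive means mean below 60% and not all replicates reaching 60%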;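 further: luciferase light reporting Pax8 driven TPO promoter activity; plate controls were median of neutral control wells for no effect and mitoxantrone controls for full effect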
EBV LMP1 NFkB: inhibitors of Epstein-Barr LMP1-induced NF-kappaB reporter | LMP1-induced NF-kappaB luciferase reporter cells, luminescence | inhibition, % at 12.5 µM | 0.69% of 350,000 active | AID 504558; in the data active means inhibition above about 41%; inconclusive means no clear call, values can overlap the other calls;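 further: 0% = neutral control wells and 100% = reference inhibitor control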
TROY NFkB inh: inhibitors of TROY-dependent NF-kB signaling | Q293 LMP1-TROYcd NF-kB luciferase reporter, 4 h | inhibition, % at 10 µM | 0.98% of 360,000 active | AID 1347056;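 active means compounds whose plate-normalised and pattern-corrected inhibition of the luciferase reporter signal at the single screening dose is 50% or more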
EWS-Fli block: inhibitors of EWS/Fli oncoprotein transcriptional activity; A673 NR0B1-luciferase reporter, viability-normalised; inhibition, % at 12.6 µM; 0.67% of 350,000 active;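 active means mean inhibition of at least 50% after viability correction, with every replicate also passing that limit; inconclusive means mean reaches 50% but only one of two replicates passes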;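 further: firefly luciferase signal divided by Alamar Blue viability fluorescence both relative to DMSO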
TWEAK Fn14 block: blocks TWEAK-Fn14 interaction in a reporter cell assay. 2% of 360,000 active. inhibition, % at 10 µM. TWEAK-stimulated Fn14 reporter cells, luciferase luminescence, 8 h. AID 1159606; in the data active means inhibition above about 50%
Starred values were filed as active, the others as inactive; u = inconclusive; x = not tested or not shown.

SMILES | LGR2 inh | PAX8 inh HTS | EBV LMP1 NFkB | TROY NFkB inh | EWS-Fli block | TWEAK Fn14 block
COc1ccc2c(c1)/C(=C/c1cnc[nH]1)C(=O)N2 | 95* | 79* | 88* | 21 | -28 | 11
Cc1cccc(C)c1-n1nnnc1C(c1ccccc1OC(F)(F)F)N1CCC(n2c(=O)[nH]c3ccccc32)CC1 (centres undefined) | 23 | 5 | x | -9 | -4 | 33
COc1ccccc1-n1c(O)c(C=NCCCn2ccnc2)c(=O)[nH]c1=O | x | x | 2 | 4 | x | 6
CCCCn1c(NS(=O)(=O)c2ccccc2)c(C(=O)OCC)c2nc3ccccc3nc21 | 5 | x | 4 | 69* | x | 80*
CC1CC(C)CC(C)C(O)C(C#N)=CC=CCC(C2CCCC2C(=O)O)OC(=O)CC(O)C(C)C1 (centres undefined) | 75* | 102* | u | 81* | 47 | 100*
Oc1cc(Cl)c(Cl)c(Cl)c1 | 11 | x | 2 | 55* | 3 | 49
CCCNC(=O)N1[C@@H]2Cn3c(ccc(-c4cccc(C(=O)N(C)C)c4)c3=O)[C@H]1[C@@H](C(=O)O)[C@@H]2CO | 2 | -28 | x | x | 15 | x
CC=Cc1ccc2n(c1=O)C[C@@H]1[C@@H](CO)[C@H](C(=O)OC)[C@H]2N1CC1CC1 (mixture of isomers) | 2 | x | x | x | -6 | x
O=C1NC2C(=CC(O)C(O)C2O)c2cc3c(c(O)c21)OCO3 (centres undefined) | 106* | x | 95* | 84* | 54* | 95*
O=C(N/N=C/c1c(O)n(C2CCCCC2)c(=S)[nH]c1=O)c1ccccc1O | 8 | -6 | 42* | -21 | -10 | -61
C=CC1CN2CCC1C[C@@H]2CO (some centres undefined) | x | -15 | x | x | 12 | x
N#Cc1ccc(-c2ccc([C@H]3[C@H]4CN(C(=O)Cc5ccccc5)CCCCN4[C@H]3CO)cc2)cc1 | -7 | 6 | x | x | 0 | x
N#CC1(c2ccccc2)CCN(C2CC(=O)N(c3ccc(F)cc3)C2=O)CC1 (centres undefined) | 8 | -1 | 5 | 6 | x | -6
COc1cc2c3cc1Oc1cc(ccc1O)C[C@@H]1c4c(cc(OC)c(O)c4Oc4ccc(cc4)C[C@H]3N(C)CC2)CCN1C | 4 | 22 | 83* | -3 | 3 | -37
COc1cc2c3cc1Oc1c(OC)c(OC)cc4c1[C@H](Cc1ccc(cc1)Oc1cc(ccc1O)C[C@H]3N(C)CC2)N(C)CC4 | x | 16 | -38 | 11 | 17 | -24
O=c1[nH]c(O)c(N=Nc2ccc3c(c2)OCCO3)c(=O)[nH]1 | 67* | 8 | 36 | 88* | 29 | 91*
Cc1nc2ccsc2c(=O)n1-c1ccccc1Cl | 2 | -8 | 6 | 4 | -7 | 8
CCCCn1c(NC(=O)c2ccc(Br)o2)c(C(=O)OCC)c2nc3ccccc3nc21 | 5 | 1 | -9 | 59* | 11 | 71*
C[C@@H]1O[C@@H](O[C@H]2C[C@@H](O)[C@]3(CO)[C@H]4[C@H](O)C[C@]5(C)[C@@H](C6=CC(=O)OC6)CC[C@]5(O)[C@@H]4CC[C@]3(O)C2)[C@H](O)[C@H](O)[C@H]1O | x | x | 80* | 49 | x | 85*
C=CCc1cc(OC)c2c(c1)OCO2 | 12 | x | -1 | -11 | -5 | 21
Cc1ccccc1-c1ccc([C@@H]2[C@@H](CO)N3CCCCN(C(=O)Cc4ccccn4)C[C@@H]23)cc1 | -1 | -2 | x | x | -2 | x
CC(C)C(NC(=O)C(C(C)C)N(C)C)C(=O)N(C)C(C(=O)N1CCCC1C(=O)N1CCCC1C(=O)NCc1ccccc1)C(C)C (centres undefined) | -16 | 76* | 5 | 17 | 56* | 5
CCCC#Cc1ccc([C@H]2[C@H]3CN(C(=O)Cc4ccccn4)CCCCN3[C@H]2CO)cc1 | 10 | 11 | x | x | 9 | x
O=C(Cc1ccccn1)N1CCCCN2[C@H](CO)[C@H](c3ccc(Br)cc3)[C@@H]2C1 | -4 | 2 | x | x | -3 | x

Source: PubChem
